According to the supplement of paper PMC11732987, “Enantioselective OTUD7B fragment discovery through chemoproteomics screening and high-throughput optimisation” (Communications Chemistry, 2025):

Tests used:
Test in all cases: log2 ratio of Biotin-Ahx-Ub-VS probe labelling (fragment/DMSO); higher = less target engagement (more negative = stronger competition), active = hit call of the paper (q ≤ 0.05, log2 ratio ≤ -1)
Conditions in all cases: compound concentration: 200 uM; treatment time: 3 h
USP34 = USP34 (UniProt Q70CQ2)
Method in brief: (§1)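 HEK293T lysate in Tris/CHAPS/IGEPAL buffer with protease inhibitors (495 µg per sample) was given fragment at 200 µM or vehicle for 3 h, in triplicate. It then received Biotin-Ahx-Ub-VS at 0.5 µM final for 1 h. Labelled DUBs were NeutrAvidin-enriched, digested with LysC and trypsin, and run by diaPASEF LC-MS/MS. Values are average log2 fragment/vehicle ratios by unpaired t-test on global-median-normalised Spectronaut quantities of proteins with ≥2 unique peptides.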

USP36 = target: T1, USP36 (UniProt Q9P275)
T1 sequence (whole entry): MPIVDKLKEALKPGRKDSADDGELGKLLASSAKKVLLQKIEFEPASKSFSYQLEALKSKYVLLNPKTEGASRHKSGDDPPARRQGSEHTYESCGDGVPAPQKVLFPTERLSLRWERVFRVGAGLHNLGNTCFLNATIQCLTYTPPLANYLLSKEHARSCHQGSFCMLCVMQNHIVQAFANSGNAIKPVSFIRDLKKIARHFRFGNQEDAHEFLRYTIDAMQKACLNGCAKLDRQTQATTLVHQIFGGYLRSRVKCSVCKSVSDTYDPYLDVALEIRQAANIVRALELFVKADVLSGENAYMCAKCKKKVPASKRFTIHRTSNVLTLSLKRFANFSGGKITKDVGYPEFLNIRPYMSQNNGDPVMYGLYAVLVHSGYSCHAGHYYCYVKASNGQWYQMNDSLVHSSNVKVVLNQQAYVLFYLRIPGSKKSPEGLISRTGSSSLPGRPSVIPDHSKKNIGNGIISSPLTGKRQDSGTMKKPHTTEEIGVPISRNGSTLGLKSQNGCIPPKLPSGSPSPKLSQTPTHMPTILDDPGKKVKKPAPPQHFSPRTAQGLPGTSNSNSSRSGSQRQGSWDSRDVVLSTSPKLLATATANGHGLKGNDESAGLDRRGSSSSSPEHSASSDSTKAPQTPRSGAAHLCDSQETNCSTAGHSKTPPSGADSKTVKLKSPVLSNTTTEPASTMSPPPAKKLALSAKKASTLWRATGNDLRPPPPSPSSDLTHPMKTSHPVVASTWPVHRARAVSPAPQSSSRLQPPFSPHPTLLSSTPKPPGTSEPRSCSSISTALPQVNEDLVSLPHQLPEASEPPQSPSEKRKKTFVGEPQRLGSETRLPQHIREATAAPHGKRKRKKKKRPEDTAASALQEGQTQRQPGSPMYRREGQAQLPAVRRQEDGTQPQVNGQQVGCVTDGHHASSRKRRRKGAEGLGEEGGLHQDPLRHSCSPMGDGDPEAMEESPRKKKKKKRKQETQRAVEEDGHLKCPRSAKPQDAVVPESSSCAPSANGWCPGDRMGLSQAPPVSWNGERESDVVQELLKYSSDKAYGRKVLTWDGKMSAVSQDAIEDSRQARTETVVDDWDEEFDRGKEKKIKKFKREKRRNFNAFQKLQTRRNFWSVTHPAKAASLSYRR
Method in brief: as §1

USP38 = target: T2, USP38 (UniProt Q8NB14)
T2 sequence (whole entry): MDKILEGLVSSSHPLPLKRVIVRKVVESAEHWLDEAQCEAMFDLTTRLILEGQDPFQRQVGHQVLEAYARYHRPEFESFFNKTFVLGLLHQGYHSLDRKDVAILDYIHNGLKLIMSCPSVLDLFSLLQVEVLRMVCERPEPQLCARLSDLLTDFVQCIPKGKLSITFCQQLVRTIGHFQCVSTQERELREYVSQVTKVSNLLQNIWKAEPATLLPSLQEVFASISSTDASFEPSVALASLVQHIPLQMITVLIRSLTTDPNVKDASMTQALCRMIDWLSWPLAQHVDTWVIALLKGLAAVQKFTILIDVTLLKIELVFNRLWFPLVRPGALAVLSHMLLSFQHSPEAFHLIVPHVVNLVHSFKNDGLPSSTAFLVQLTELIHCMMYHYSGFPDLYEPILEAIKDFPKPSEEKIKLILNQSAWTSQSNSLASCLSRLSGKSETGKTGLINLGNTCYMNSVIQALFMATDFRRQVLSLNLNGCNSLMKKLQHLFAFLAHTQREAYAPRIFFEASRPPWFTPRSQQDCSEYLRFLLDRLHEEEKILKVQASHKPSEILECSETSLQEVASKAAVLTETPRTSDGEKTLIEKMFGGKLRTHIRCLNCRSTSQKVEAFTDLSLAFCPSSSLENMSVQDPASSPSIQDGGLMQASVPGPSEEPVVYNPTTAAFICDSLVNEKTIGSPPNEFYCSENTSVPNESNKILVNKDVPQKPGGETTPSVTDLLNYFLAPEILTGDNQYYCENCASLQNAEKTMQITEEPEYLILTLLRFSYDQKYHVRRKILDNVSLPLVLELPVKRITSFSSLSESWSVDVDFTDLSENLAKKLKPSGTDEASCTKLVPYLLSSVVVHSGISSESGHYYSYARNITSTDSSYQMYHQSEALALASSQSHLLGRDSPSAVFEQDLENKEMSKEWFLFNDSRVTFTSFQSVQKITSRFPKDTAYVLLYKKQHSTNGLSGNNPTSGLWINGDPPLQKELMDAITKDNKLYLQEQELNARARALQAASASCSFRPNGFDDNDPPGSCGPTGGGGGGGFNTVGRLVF
Method in brief: as §1

USP39 = target: T3, USP39 (UniProt Q53GS9)
T3 sequence (whole entry): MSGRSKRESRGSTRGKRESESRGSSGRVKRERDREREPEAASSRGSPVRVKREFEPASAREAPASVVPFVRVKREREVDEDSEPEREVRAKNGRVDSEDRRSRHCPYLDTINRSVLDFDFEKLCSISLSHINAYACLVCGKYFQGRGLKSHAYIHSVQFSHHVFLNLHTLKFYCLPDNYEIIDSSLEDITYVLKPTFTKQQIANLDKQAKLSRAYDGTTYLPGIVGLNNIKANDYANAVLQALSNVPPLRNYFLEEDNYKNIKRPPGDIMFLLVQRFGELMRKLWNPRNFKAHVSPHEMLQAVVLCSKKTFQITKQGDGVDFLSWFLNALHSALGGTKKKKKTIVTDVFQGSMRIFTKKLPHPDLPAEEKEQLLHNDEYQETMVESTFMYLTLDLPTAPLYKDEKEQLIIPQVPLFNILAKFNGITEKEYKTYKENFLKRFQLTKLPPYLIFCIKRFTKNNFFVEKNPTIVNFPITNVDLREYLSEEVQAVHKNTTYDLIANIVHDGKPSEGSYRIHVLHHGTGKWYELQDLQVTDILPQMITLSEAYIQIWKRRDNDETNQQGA
Method in brief: as §1

USP4 = target: T4, USP4 (UniProt Q13107)
T4 sequence (whole entry): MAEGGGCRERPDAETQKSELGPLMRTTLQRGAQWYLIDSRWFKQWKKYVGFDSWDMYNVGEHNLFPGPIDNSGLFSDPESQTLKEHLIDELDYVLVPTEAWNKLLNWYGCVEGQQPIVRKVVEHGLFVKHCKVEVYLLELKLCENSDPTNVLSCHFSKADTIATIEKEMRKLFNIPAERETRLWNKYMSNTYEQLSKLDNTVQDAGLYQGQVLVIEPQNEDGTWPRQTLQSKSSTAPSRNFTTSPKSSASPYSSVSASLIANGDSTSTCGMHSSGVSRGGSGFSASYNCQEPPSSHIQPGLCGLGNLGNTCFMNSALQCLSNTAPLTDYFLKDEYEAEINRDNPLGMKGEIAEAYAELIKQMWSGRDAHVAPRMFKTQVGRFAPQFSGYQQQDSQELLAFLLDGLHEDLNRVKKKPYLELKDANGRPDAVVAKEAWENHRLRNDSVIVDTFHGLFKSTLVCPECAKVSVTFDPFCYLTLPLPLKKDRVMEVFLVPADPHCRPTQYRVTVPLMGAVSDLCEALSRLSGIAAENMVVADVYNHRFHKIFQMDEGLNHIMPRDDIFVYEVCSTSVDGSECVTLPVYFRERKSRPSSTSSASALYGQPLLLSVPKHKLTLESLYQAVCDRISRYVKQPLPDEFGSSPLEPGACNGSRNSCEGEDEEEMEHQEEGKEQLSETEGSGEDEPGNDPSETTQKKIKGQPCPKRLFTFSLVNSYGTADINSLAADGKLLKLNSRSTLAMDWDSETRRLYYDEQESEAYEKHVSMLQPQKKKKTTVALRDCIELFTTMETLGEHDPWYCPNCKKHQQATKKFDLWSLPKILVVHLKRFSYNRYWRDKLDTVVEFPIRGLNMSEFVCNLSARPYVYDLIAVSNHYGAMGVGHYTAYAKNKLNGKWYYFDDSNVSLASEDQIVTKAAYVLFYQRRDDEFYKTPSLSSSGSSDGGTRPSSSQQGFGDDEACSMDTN
Method in brief: as §1

Measured: log2 ratio of Biotin-Ahx-Ub-VS probe labelling

Sequence of USP34 (Q70CQ2 whole entry, the tested form may be a part): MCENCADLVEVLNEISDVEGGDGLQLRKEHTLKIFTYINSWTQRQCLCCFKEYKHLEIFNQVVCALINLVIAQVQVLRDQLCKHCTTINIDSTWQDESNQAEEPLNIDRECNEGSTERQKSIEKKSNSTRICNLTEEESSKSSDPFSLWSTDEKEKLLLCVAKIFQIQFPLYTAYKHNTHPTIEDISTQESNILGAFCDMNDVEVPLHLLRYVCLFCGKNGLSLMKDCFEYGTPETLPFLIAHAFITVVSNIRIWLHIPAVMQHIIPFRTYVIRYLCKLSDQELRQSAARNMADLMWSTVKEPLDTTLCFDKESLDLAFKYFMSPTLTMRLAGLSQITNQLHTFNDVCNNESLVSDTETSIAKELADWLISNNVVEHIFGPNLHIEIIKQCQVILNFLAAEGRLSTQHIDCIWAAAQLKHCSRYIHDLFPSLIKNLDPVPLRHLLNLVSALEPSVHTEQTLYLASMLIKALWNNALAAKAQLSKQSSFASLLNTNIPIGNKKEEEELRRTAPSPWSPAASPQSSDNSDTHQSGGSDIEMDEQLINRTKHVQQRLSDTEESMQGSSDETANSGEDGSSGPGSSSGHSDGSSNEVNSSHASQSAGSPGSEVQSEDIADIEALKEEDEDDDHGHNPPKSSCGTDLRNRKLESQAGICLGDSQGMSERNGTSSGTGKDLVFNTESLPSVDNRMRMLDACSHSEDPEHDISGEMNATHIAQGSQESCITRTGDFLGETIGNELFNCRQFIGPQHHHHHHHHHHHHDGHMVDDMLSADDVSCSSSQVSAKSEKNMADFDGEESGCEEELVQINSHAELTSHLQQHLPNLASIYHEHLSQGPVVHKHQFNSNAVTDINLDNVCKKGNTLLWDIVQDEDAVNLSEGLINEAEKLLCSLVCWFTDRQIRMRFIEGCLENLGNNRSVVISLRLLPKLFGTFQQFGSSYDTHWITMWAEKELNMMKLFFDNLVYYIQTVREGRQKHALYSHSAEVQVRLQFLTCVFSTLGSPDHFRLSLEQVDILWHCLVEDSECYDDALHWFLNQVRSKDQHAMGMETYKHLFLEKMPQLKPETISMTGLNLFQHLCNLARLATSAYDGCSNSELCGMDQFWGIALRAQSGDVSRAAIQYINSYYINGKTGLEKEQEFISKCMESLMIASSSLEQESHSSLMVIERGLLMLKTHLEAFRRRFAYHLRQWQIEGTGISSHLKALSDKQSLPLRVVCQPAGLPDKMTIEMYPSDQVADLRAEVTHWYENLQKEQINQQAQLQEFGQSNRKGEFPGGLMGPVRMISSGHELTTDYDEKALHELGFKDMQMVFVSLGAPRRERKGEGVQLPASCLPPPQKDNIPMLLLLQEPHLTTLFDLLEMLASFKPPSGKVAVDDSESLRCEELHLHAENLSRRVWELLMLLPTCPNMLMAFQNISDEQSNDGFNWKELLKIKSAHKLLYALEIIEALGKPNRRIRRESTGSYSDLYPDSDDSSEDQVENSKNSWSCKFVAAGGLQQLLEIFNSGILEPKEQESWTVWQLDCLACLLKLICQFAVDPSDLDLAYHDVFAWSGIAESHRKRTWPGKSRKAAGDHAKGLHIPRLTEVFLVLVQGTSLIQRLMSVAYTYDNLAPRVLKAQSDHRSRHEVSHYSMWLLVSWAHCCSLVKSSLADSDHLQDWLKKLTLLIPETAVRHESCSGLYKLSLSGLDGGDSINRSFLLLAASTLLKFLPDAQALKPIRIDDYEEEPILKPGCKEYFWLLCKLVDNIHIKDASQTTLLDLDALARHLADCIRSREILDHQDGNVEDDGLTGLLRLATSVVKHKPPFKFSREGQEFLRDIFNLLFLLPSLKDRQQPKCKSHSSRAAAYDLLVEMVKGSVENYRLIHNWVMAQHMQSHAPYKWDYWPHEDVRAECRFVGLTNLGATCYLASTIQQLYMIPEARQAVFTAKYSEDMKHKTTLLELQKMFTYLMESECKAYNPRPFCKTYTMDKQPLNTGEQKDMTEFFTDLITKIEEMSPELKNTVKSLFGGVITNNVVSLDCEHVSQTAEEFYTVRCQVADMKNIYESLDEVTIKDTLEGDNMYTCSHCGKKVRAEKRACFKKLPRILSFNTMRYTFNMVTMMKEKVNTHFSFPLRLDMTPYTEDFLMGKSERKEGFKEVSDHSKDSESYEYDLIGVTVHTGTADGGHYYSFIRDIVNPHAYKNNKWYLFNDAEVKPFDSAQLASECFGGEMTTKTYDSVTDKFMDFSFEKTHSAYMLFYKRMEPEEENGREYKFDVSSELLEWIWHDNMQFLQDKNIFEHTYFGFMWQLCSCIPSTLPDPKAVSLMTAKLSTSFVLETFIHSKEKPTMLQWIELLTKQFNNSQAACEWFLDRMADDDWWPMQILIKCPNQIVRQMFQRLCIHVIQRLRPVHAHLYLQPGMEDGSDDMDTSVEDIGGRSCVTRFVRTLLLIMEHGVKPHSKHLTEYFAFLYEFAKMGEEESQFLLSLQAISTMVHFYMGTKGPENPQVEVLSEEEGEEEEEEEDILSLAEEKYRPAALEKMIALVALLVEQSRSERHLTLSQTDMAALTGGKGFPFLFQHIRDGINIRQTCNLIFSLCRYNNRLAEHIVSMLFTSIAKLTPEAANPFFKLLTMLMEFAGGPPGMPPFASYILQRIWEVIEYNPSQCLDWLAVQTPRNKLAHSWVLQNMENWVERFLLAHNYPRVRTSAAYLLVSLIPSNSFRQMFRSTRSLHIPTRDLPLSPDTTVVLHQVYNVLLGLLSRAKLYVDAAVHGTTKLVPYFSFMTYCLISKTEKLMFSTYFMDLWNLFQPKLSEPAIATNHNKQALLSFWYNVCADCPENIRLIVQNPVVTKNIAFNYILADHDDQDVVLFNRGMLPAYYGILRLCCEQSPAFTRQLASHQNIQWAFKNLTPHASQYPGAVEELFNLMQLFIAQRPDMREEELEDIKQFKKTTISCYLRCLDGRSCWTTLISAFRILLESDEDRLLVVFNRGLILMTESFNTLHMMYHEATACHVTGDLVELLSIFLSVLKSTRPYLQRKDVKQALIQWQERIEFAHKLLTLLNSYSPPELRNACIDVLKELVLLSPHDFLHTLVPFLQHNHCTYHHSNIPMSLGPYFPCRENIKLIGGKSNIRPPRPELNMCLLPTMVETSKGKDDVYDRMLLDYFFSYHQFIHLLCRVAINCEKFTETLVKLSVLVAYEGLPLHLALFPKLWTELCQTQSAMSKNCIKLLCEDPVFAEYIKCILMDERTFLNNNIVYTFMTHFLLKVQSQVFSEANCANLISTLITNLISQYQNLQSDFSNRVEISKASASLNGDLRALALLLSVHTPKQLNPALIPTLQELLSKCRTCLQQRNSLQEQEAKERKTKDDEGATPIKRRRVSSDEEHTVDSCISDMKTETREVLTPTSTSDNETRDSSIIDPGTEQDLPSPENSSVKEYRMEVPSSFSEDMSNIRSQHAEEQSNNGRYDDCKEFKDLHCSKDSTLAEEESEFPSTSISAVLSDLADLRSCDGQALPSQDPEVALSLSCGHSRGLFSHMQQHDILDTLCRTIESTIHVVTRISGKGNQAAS

O=C(CCl)N1CCC[C@@H]1c1ccon1
inactive: USP34 -0.0339 | USP36 -0.122 | USP38 -0.189 | USP39 0.0959 | USP4 -0.394
